This is an account of results in PubChem BioAssay (NCI).

SMILES strings stand for the structures. The panel holds about 83,000 compounds, 20% with a hit somewhere; the sample as a whole holds those more often.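 Step 1: grow cells in 96-well plates. Step 2: add test compound at a single concentration. Step 3: incubate 48 h. Step 4: record percent growth.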 Values without a mark were called inactive. The source made the active and inactive calls. The calls were made as follows: active = growth percent below 10; inactive = the rest.

The assay relates to HL-60(TB) leukemia. Nature of the assay: NCI-60 one-dose screen, 48 h (100 = growth as untreated, 0 = no growth, -100 = all killed). Conditions: 10 µM unless noted.
For the molecule `COc1cc(OC)c(/C=C/C(=O)c2c(OC)cccc2OC)c(OC)c1`, the growth was 7.89% (active).
In the case of `O=S(=O)(Nc1ccc2ccccc2c1)c1ccc(-c2cnc(C3CC3)o2)cc1` it was -28% (active).
In the case of `O=C1OC(Oc2ccc(Br)cc2)(c2ccccc2)c2ccccc21` (stereo not given) it was 120%.
In the case of `CCC1(C)OC(=O)NC1=O` (stereo not given) it was 112%; in that of `COc1cccc(/C=C2\SC(N3CCN(c4ccccn4)CC3)=NC2=O)c1`, 95.5%.
Turning to `CCc1nc(N)nc(N)c1C#CC(C)c1ccc(-c2ccncc2)cc1Cl` (stereo not given), the growth was -19.9% (active).
In the case of `O=C1c2cccc3cccc(c23)C(=O)N1N1C(=O)c2cccc3c(NC4CCCCC4)ccc(c23)C1=O` it was 99.3%; in that of `Cc1ccc(CCCC(=O)O)c(C)c1`, 98.3%.
In the case of `CC#CC(=O)N1CCC[C@H]1c1nc(-c2ccc(C(=O)Nc3ccccn3)cc2)c2c(N)nccn12` it was 130%; in that of `COc1cccc(C(=O)Nc2ccc(CN3CCc4nc5cc(OC)c(OC)cc5cc43)cc2)c1`, 60%.
In the case of `Ic1ccccc1-c1ccccc1` it was 81.2%; in that of `CN(C)c1ccc2cc3c(cc2c1)Oc1ccccc1N3.[Cl][Zn][Cl]`, -10.4% (active).
As for `O=c1[nH]c(-c2ccc(Cl)cc2)cn1-c1ccc(-n2cc(-c3ccc(Cl)cc3)[nH]c2=O)cc1`, the growth was 112%.
In the case of `COc1ccccc1CNCCCN1C(=O)c2ccc3c4c(ccc(c24)C1=O)C(=O)N(CCCCNCCCN)C3=O` it was -34.2% (active); in that of `Cc1ccc(-c2cnc3sc4ccc(Cl)cc4n23)cc1`, 90.5%.
